# Molecular target: EPHX2
# Experiment: pooled miR-30 sensor sort-seq; sequence = guide strand
# Settings: shRNA
row,Sequence,sensor-assay potency score (higher = more potent)
1,TCTGAAACCAGACTTCTTGAAC,-0.948
2,AACTGCTGCACATAGAACTGGA,-0.354
3,TTCAGCTCACACATCAGCTGGG,0.39
4,TTTTATGGAGAAATTCTTGGGG,0.765

# Molecular target: ERCC2
# Experiment: as above
# Settings: shRNA
row,Sequence,sensor-assay potency score (higher = more potent)
1,TGACAGACTGGAAACGCTCAAA,-0.97
2,TCGAAGCTCTTCAATCACCTTC,0.181
3,TATCGAGCAAGGAAGTATGGGC,0.161
4,TGTAGGAGAACTGCTCGGGGTA,-0.658
5,TCGATGATGATGGTGAAGCCTT,-1.27
6,TAGAAGTTGAGCAACTTTCGAA,0.118
7,TCAAATTCCTCATAGAATCGGC,-0.0111
8,TCGTCTGTCTCTTTGATCCTGA,-0.221
9,TGGAAGTCCAGGATCTTGGGGT,0.059
10,TCTGGCACAGTTCTTGAGCAGT,-0.9
11,TTTGATCCTGAGCACCGTCTTC,-1.12
12,TTGAGCAGTAGATGAGTTTGGT,0.18
13,TCAATCTCTGGCACAGTTCTTG,0.0123
14,TTCCCATCGACGTCCTTCCCAA,-0.665
15,TGAATACACAAGTTTTTGCGGG,0.0838
16,TTGAGCAACTTTCGAAGCTCTT,-0.541
17,TTGAGCTCCCGCATGTAGGAGA,-0.477
18,TTAGCAAGGAGGGTGAGCGGGG,-1.04
19,ATTCTCACGAATCTGGAACTGG,-0.416
20,TTGGGGTAGATGTCCAGCGGGG,-1.14
21,TTGCGCTGGATGCACACGCGCT,-1.42
22,TAGCTATAAACCACCACATTGG,-1.42
23,AACAGGGATACTGTCTTCCCGG,-1.06
24,TTCAGCACAGAATCTGAGGGGC,0.408

# Molecular target: ERCC8
# Experiment: as above
# Settings: shRNA
row,Sequence,sensor-assay potency score (higher = more potent)
1,TTCTTTCAACATCTCTGTCTTT,-0.331
2,TTACTCTACTGTCAGCACTTGC,-0.793
3,TCACACCATCTGAACCACCTGA,0.0366
4,TTGTAGTCTCATCATCATCAGG,-1.16
5,TTTCTTGTCTGTGACCCTGTAG,-0.264
6,TTTAATTGTGATTTTGTTGTAG,0.555
7,TATTTCTTGTCTGTGACCCTGT,1.1
8,TAAACTATACAGAAGTCTGTTT,-0.703
9,TAGCTGTCAGGAATAGACCATA,-0.945
10,ATTATCTGTACCAACAGTGAGG,-0.965
11,TTGTAATGTATTTGTATCCCAT,-0.441
12,TAACTTTCCCATTATGAGCAGT,-0.724

# Reference: the OligoGym collection
